Reference: the supplement of paper PMC10849652
About 7,900 targets were measured; listed, in parts, are those with a hit and a random draw of the rest. About 0.6% of all pairs of compound and target were hits. Values without a mark were called inactive.

What was measured:
Test in all cases: log2 fold change, soluble protein after heating vs DMSO (PISA); higher = thermal stabilisation; K562 cells, 10 uM, 30 min; active = over 0.2 and 3.5 SD of the protein, either way, in both replicates (recomputed)
erlotinib = compound: C#Cc1cccc(Nc2ncnc3cc(OCCOC)c(OCCOC)cc23)c1 [erlotinib]
Summary of the method: (§1)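 Values are thermal stability changes relative to control samples and are taken from duplicates. They are stated as log2 fold changes. Before quantification by TMTpro 16plex LC-MS/MS with equalised channel sums, K562 cells at 2×10^6 cells/mL were treated with 10 μM compound for 30 min, heated in aliquots for 3 min across 48°C-58°C, pooled, extracted in PBS with 0.5% NP-40 at 4°C, and centrifuged at 21,000xg for 90 min to give the soluble supernatant.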

[1] = compound: C/C(=N\NC(=O)C1=CC(=CC=C1)S(=O)(=O)N2CCOCC2)/C3=C(C=CC(=C3)Cl)O
Summary of the method: as §1

[2] = compound: C1=CC(=C(C=C1Cl)C2=NC3=NC=CN=C3C(=N2)NC4=CC=NC=C4)F
Summary of the method: as §1

[3] = compound: C1=CC(=CC=C1C2=NC3=C(N2)C=C(C=C3)C(=O)N)OC4=CC=C(C=C4)Cl
Summary of the method: as §1

[4] = compound: C1=CC2=C(C=CC(=C2)/C=C\3/C(=O)NC(=NCC4=CC=CS4)S3)N=C1
Summary of the method: as §1

[5] = compound: C1=CC2=NC=CN=C2C=C1/C=C/3\C(=O)NC(=O)S3
Summary of the method: as §1

[6] = compound: C1=CC=C(C=C1)C2=NC(=C(N2)C3=CC=NC=C3)C4=CC(=C(C=C4)Cl)O
Summary of the method: as §1

[7] = compound: C1=CC=C2C(=C1)C3=NNC4=CC=CC(=C43)C2=O
Summary of the method: as §1

[8] = compound: C1CCN(C1)C(=O)NC2=CC=CC(=C2)NC3=NC=C(C(=N3)NCCC4=CN=CN4)Br
Summary of the method: as §1

[9] = compound: C1CN(CCC1(CC2=CC=C(C=C2)Cl)N)C3=NC=NC4=C3C=CN4
Summary of the method: as §1

IRAK-1-4 Inhibitor I = compound: C1COCCN1CCN2C3=CC=CC=C3N=C2NC(=O)C4=CC(=CC=C4)[N+](=O)[O-] [IRAK-1-4 Inhibitor I]
Summary of the method: as §1

ibrutinib = compound: C=CC(=O)N1CCC[C@@H](n2nc(-c3ccc(Oc4ccccc4)cc3)c3c(N)ncnc32)C1 [ibrutinib]
Summary of the method: as §1

[10] = compound: CC(=O)c1cnc2ccc(-c3cc(Cl)c(O)c(Cl)c3)nc2c1N[C@H]1CC[C@H](CN(C)C)CC1
Summary of the method: as §1

ralimetinib = compound: CC(C)(C)Cn1c(N)nc2ccc(-c3[nH]c(C(C)(C)C)nc3-c3ccc(F)cc3)nc21 [ralimetinib]
Summary of the method: as §1

[11] = compound: CC(C)(O)CC(=O)NCCn1ccc2ncnc(Nc3ccc(Oc4cccc(C(F)(F)F)c4)c(Cl)c3)c21
Summary of the method: as §1

[12] = compound: CC(C)C1=C2N=C(C=C(N2N=C1)NCC3=CC=CC=C3)NCCCCCCN
Summary of the method: as §1

[13] = compound: CC(C)C[C@@H](C=O)NC(=O)[C@H](CC(C)C)NC(=O)[C@H](CC(C)C)NC(=O)OCc1ccccc1
Summary of the method: as §1

pinometostat = compound: CC(C)N(C[C@H]1O[C@@H](n2cnc3c(N)ncnc32)[C@H](O)[C@@H]1O)[C@H]1C[C@@H](CCc2nc3cc(C(C)(C)C)ccc3[nH]2)C1 [pinometostat]
Summary of the method: as §1

[14] = compound: CC1=C(C(CC(=O)N1)C2=CC=C(C=C2)C(F)(F)F)C(=O)NC3=C(C=C4C(=C3)C=NN4)F
Summary of the method: as §1

[15] = compound: CC1=C(C2=C(C=C1)C(=O)C3=CC=CC=C3N2CCCN)C
Summary of the method: as §1

UniProt Q00059, sequence (Q00059 whole entry, looked up): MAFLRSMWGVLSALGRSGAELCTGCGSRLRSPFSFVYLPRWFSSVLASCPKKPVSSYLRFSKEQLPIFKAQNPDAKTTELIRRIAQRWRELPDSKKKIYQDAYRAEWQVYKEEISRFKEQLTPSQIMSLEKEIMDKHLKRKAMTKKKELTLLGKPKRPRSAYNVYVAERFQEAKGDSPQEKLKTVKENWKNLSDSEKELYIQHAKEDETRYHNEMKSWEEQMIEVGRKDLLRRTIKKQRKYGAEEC
UniProt Q9UMY4, sequence (Q9UMY4 whole entry, looked up): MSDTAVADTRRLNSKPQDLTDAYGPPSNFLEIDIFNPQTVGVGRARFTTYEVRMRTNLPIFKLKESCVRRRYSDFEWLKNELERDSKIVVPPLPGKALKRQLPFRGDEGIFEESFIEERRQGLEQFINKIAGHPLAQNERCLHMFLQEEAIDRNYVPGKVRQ
UniProt Q8N0X7, sequence (Q8N0X7 whole entry, looked up): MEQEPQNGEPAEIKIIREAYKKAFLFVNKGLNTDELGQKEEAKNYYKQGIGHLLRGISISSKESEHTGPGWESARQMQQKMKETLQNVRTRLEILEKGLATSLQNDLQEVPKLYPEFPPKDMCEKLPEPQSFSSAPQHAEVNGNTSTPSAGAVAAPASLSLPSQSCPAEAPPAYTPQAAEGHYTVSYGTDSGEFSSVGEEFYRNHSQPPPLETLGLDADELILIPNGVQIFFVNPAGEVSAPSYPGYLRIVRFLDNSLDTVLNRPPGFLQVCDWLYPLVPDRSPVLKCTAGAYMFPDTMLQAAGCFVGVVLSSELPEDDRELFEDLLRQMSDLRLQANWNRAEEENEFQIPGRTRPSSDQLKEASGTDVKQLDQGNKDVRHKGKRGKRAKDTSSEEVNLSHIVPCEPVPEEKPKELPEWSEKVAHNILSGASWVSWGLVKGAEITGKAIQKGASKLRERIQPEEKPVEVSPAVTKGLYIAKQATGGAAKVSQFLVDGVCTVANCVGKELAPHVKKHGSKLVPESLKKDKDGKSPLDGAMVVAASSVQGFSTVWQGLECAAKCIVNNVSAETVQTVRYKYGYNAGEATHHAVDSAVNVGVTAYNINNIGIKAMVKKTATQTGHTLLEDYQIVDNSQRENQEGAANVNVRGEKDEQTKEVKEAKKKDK
UniProt P35610, sequence (P35610 whole entry, looked up): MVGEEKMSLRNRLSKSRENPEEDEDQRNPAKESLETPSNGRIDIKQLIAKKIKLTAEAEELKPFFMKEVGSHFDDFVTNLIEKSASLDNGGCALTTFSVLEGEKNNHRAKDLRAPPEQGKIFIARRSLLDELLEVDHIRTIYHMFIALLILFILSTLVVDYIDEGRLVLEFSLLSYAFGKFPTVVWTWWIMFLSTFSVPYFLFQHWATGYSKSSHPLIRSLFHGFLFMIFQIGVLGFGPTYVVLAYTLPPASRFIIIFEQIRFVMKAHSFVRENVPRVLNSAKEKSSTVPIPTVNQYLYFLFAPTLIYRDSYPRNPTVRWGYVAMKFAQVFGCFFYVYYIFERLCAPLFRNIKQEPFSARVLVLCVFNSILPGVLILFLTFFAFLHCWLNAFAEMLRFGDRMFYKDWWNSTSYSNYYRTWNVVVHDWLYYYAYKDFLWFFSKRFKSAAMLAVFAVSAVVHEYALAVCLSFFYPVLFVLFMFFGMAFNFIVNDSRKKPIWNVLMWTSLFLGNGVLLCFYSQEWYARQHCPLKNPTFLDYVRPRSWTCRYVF
UniProt O60493, sequence (O60493 whole entry, looked up): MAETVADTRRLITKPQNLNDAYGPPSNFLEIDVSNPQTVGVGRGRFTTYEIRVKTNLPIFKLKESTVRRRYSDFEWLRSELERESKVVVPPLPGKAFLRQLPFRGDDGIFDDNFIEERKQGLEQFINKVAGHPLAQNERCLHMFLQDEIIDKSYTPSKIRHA
UniProt Q8IY18, sequence (Q8IY18 whole entry, looked up): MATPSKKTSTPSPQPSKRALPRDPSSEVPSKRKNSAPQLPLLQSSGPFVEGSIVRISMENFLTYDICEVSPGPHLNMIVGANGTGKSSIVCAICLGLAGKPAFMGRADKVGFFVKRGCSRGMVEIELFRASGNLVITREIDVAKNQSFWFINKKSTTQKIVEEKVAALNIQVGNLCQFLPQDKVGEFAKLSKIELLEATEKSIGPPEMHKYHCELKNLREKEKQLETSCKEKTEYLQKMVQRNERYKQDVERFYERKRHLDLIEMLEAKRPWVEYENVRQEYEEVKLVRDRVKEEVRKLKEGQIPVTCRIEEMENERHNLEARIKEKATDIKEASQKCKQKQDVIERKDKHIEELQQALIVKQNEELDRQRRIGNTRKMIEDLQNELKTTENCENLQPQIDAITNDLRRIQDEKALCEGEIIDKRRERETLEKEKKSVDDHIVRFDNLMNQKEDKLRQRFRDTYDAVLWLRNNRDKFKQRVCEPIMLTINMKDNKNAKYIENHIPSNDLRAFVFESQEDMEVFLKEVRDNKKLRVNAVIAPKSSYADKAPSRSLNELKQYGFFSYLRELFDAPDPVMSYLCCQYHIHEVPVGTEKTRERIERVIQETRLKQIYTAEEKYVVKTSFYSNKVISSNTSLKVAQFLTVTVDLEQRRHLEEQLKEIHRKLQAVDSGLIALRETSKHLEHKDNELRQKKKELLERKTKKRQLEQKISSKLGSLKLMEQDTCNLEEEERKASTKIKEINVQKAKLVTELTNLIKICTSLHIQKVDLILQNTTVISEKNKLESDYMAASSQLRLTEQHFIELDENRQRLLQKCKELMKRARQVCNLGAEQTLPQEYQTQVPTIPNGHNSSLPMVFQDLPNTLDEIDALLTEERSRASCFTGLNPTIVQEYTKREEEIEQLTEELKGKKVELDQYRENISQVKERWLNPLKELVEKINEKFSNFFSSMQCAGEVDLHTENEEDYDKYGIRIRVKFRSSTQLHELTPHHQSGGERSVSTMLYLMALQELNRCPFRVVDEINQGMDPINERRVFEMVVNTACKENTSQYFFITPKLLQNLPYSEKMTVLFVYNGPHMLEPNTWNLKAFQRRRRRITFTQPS
UniProt O00193, sequence (O00193 whole entry, looked up): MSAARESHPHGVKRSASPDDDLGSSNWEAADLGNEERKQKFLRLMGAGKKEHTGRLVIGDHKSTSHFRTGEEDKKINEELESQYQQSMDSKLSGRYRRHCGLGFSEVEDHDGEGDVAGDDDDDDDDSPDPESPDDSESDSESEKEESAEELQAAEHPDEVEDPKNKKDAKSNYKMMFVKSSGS
UniProt Q9Y5X3, sequence (Q9Y5X3 whole entry, looked up): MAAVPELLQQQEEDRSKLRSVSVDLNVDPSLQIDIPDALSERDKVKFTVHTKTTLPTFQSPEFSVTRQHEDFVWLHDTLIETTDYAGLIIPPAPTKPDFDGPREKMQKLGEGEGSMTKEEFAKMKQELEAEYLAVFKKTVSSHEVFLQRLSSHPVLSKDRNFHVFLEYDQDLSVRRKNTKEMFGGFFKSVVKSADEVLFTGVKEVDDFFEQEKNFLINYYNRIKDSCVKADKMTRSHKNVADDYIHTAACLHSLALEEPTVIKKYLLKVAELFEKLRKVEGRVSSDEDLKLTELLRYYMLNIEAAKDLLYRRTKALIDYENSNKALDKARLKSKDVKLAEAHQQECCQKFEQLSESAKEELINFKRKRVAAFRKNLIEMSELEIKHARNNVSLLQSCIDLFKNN
UniProt Q96DW6, sequence (Q96DW6 whole entry, looked up): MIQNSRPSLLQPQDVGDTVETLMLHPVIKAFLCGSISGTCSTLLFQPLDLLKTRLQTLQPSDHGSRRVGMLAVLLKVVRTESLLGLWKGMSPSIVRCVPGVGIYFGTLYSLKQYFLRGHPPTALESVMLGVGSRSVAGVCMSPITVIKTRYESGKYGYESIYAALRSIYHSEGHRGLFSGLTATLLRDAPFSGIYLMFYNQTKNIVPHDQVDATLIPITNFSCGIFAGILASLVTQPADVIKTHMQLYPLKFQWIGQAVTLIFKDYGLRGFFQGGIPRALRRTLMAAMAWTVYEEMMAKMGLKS
UniProt P51571, sequence (P51571 whole entry, looked up): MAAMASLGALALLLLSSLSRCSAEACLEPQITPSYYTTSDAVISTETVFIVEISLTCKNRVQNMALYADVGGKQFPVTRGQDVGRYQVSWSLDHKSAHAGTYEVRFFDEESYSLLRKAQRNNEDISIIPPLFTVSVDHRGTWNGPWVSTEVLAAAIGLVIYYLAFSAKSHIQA
UniProt Q8WXA9, sequence (Q8WXA9 whole entry, looked up): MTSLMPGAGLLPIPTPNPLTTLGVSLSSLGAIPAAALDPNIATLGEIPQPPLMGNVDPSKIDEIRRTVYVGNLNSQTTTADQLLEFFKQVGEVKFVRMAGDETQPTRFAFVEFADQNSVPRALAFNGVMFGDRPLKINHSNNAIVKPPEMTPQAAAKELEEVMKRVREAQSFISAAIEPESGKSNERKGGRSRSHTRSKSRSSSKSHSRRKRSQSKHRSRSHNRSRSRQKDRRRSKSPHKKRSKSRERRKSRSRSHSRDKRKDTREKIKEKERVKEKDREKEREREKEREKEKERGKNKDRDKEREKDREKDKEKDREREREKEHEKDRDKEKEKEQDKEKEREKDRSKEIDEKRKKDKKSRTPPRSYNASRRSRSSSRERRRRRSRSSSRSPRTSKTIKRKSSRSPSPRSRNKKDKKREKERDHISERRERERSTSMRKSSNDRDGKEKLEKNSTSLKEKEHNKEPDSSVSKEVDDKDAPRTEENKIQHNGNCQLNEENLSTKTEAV
UniProt O43615, sequence (O43615 whole entry, looked up): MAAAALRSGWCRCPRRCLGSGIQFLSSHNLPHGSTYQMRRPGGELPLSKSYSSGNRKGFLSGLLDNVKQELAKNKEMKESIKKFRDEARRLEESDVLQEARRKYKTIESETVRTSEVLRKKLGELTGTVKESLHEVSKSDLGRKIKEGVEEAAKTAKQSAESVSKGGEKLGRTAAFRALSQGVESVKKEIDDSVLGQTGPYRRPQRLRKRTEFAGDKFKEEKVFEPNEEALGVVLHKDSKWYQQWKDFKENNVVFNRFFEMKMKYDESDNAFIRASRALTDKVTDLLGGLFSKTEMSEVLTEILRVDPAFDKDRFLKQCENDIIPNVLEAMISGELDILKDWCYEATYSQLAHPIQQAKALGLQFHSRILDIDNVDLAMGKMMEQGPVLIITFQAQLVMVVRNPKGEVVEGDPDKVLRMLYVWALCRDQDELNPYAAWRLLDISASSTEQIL

Target	log2 fold change (erlotinib)	log2 fold change [1]	log2 fold change [2]	log2 fold change [3]	log2 fold change [4]	log2 fold change [5]	log2 fold change [6]	log2 fold change [7]	log2 fold change [8]	log2 fold change [9]	log2 fold change (IRAK-1-4 Inhibitor I)	log2 fold change (ibrutinib)	log2 fold change [10]	log2 fold change (ralimetinib)	log2 fold change [11]	log2 fold change [12]	log2 fold change [13]	log2 fold change (pinometostat)	log2 fold change [14]	log2 fold change [15]
TFAM (UniProt Q00059)	-0.085	-0.071	-0.127	0.031	-0.009	-0.022	-0.068	-0.05	0.06	-0.078	-0.047	0.03	0.07	0.044	0.043	0.007	0.056	0.05	0.002	-0.414 (active)
TEX30 (UniProt Q5JUR7)	0.183	0.165	-0.011	-0.013	0.188	0.025	-0.01	0.046	-0.147	-0.029	-0.013	0.08	-0.048	0.053	-0.251	-0.075	0.03	0.105	0.061	0.028
SMC5 (UniProt Q8IY18)	-0.041	0.091	-0.091	0.04	0.014	0.005	-0.017	-0.141	0.042	0.116	0.041	0.062	-0.045	0.046	0.029	0.161	0.036	0.008	-0.031	-0.332 (active)
SSR4 (UniProt P51571)	-0.016	0.055	0.041	0.051	0.059	0.007	-0.031	-0.002	0	-0.025	0.003	0.032	-0.033	0.049	-0.034	-0.03	0.032	-0.028	-0.015	0.09
SNX1 (UniProt Q13596)	0.048	0.034	0.009	0.055	0.005	-0.035	-0.024	-0.118	0.017	-0.03	0.022	0.022	-0.227	0.033	-0.288	-0.246	0.034	0.014	0.015	0.036
SNX5 (UniProt Q9Y5X3)	0.033	0.09	0.042	0.022	0.057	-0.024	-0.05	-0.038	0.077	-0.009	0.042	0.019	-0.167	-0.038	-0.304 (active)	-0.224	0.005	0.027	0.018	-0.026
STAT3 (UniProt P40763)	-0.023	0.147	0.026	0.007	0.031	0.031	0.011	-0.001	-0.01	-0.036	-0.038	-0.044	0.009	-0.001	-0.08	-0.261 (active)	0.024	0	-0.05	-0.057
SLC25A38 (UniProt Q96DW6)	0.007	-0.001	-0.023	-0.036	0.129	0.054	0.023	0.005	-0.005	0.055	0.005	-0.001	0.003	-0.053	0.035	0.049	-0.018	-0.03	0.012	0.01
SPART (UniProt Q8N0X7)	0.024	0.008	0.057	0.008	0.07	0.002	-0.008	-0.014	-0.033	-0.055	0.008	-0.033	-0.084	0.02	-0.058	-0.056	-0.011	0.034	-0.04	0.128
SNX12 isoform 1 (UniProt Q9UMY4)	0.002	0	0.052	-0.019	0.065	-0.01	0.039	-0.064	0.048	-0.034	0.039	-0.007	-0.069	-0.011	-0.068	-0.09	0.03	0.032	-0.007	0
SMAP (UniProt O00193)	-0.006	0.026	0.119	0.017	-0.063	0.073	-0.012	0.015	0.006	0.047	0.134	-0.063	-0.021	0.007	-0.004	0.058	-0.018	-0.049	0.029	-0.021
TIMM44 (UniProt O43615)	-0.012	0.026	0.054	-0.007	0.024	0.041	0.042	0.012	0.028	-0.029	0.066	-0.061	-0.065	-0.039	-0.171	-0.399 (active)	0.006	-0.004	0.028	0.022
SYF2 (UniProt O95926)	-0.042	-0.054	-0.052	0.05	-0.054	0.069	0.023	-0.097	-0.024	0.122	-0.063	0.056	0.411 (active)	-0.019	0.049	0.327	0.199	0.072	0.023	0.382 (active)
SREK1 isoform 2 (UniProt Q8WXA9)	-0.036	0.1	-0.019	0.12	-0.149	-0.084	0.233	-0.096	-0.126	-0.24	-0.245	-0.006	-0.497 (active)	0.036	0.026	-0.36	0.005	0.11	0.022	0.08
SOAT1 (UniProt P35610)	0.174	0.099	-0.034	-0.063	0.141	0.063	0.074	-0.038	0.001	0.026	0.1	-0.008	-0.031	0.031	-0.04	-0.014	0.303	-0.017	-0.041	0.053
SNX3 (UniProt O60493)	0.129	0.074	-0.056	-0.052	0.078	-0.058	0.123	-0.136	0.026	-0.068	-0.049	0.011	-0.028	-0.059	-0.104	-0.187	0.084	0.073	-0.022	0.053
